From PubChem BioAssay (NCATS)
Values joined by “and” are separate entries in the source; they are usually repeats but may differ in a detail not shown here. Equal entries are not always repeated. Results filed as inconclusive are left out. Active and inactive are the calls of the source. Unless noted, calls come from the whole dose curve; as a rule, active = well fitted inhibition curve with a large enough effect; inconclusive = small, poorly fitted or top-dose-only effect; inactive = no such curve, though single readings can be large or run the other way.

Target: Cytochrome P450 2C19 (Homo sapiens) (UniProt P33261)
Sequence (P33261 whole entry, looked up): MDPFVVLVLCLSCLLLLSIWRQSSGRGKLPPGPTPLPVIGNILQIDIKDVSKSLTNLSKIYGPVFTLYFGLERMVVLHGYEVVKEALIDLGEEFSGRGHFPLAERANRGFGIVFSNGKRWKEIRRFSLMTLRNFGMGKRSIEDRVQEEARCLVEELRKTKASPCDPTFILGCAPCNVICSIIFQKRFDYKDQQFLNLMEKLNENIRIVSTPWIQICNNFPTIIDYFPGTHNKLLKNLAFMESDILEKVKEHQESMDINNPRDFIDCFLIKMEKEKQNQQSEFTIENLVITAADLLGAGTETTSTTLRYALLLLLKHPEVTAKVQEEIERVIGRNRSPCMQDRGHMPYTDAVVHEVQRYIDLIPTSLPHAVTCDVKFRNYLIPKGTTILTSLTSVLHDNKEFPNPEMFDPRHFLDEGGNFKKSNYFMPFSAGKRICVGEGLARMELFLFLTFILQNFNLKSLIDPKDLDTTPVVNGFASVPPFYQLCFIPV
Test: qHTS Assay for Inhibitors and Substrates of Cytochrome P450 2C19 (AID 899); note: nearly all actives have a fitted effect of over 60% in size; note: potency is the fitted concentration of half-maximal effect
Conditions: recombinant CYP2C19, luciferin-H EGE luminescence; series mostly up to 11.4 µM
Procedure, shortened: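 NADPH-dependent conversion of Luciferin-H EGE (10uM, at KM) by 5nM enzyme in 50mM KPO4, 60 min at 37C following 10 min compound preincubation. Stopped with luciferin detection buffer; luminescence read after 20 min.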

Potency, inactive:
CC(C)(C)N1C(=O)[C@H]2[C@@H]3[C@H](O)[C@H](O)CC(=O)[C@H]3CC[C@H]2C1=O, C[C@@H](c1ccccc1)N1C(=O)[C@H]2[C@@H]3[C@H](O)C=CC(=O)[C@H]3CC[C@H]2C1=O

Potency, active:
CCCCCCCC#Cc1ccccc1C(NC(=O)OC)C(C(=O)OC)C(=O)OC (configuration not stated) 2.51 µM

Tested on: not listed separately
Test: qHTS Assay for Identification of Small Molecule Agonists for Hypoxia Response Element Signaling Pathway (AID 914; active = well fitted activation curve with a large enough effect in the signal ratio, with a control signal flat, not every such curve was filed as active; the % refers to the signal ratio; note: % of control where 0% means no effect)
Conditions: ME-180 (cervical carcinoma) HRE-bla reporter, beta-lactamase ratio, CoCl2, 17 h; stronger effect = higher value
Procedure, shortened: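 A beta-lactamase reporter under hypoxia response element control in ME-180 cells served as the system. Compound titrations plus EC50 CoCl2 ran 17 h at 37 degrees Celsius; AC50 values were fitted from %Activity.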

activation, inactive:
C#CCCCO/N=C1/C[C@@H](O)[C@@H](O)[C@@H]2[C@@H]3C(=O)N(C4CCCCC4)C(=O)[C@H]3CC[C@H]12 7.1%, CCCNC(=O)OC[C@@H]1O[C@H](CCON=C(C)C)C=C[C@@H]1Oc1ccc(OC)cc1 -3.17%, COc1ccc(COC(=O)N/N=C2/C[C@@H](O)[C@@H](O)[C@@H]3[C@@H]4C(=O)N(c5cccc(Oc6ccccc6)c5)C(=O)[C@H]4CC[C@@H]23)cc1 -7.26%, C/C(CCN1CCc2nc(-c3ccccc3)c(-c3ccccc3)cc2C1)=N\O[C@@H](C)c1cn([C@H](CO)Cc2ccccc2)nn1 -1.74% and -5.69%, C/C(CCN1CCc2nc(-c3ccccc3)c(-c3ccccc3)cc2C1)=N\O[C@@H](C)CN1CCCc2nc(C)c(C)cc21 24.9%, C/C(CCC(=O)OC[C@@H]1O[C@H](C#Cc2ccccc2)C=C[C@@H]1Oc1ccc(C)cc1)=N/OC[C@@H](C)[C@H](OCc1ccccc1)C(C)C 14.9%, CC(C)C(=O)N[C@@H]1CCCN1C(=O)/C=C\c1ccccc1 12.7%, CCc1cc2c(nc1CC)CCN(CC/C(C)=N/OC[C@@H](O)[C@@H]1O[C@@H]3OC(C)(C)O[C@@H]3[C@H]1O)C2 -8.78%, CO[C@H]1COC(=O)C/C=C\[C@H](C)COC(=O)[C@@H](OCc2ccccc2)/C=C\[C@@H]1C -11.2%
